# Sm TGR block = blocks Schistosoma mansoni thioredoxin glutathione reductase. Q962Y6. purified TGR, DTNB reduction, TNB absorbance 405 nm. Potency, µM (highest dose often 114 µM), inactives show at the top dose activity change, negative = inhibition, usual class: inhibitors. actives 3% (n = 360,000). AID 485364; note: % is set by controls: 0 for no effect and ±100 for the full control effect; nearly all actives have a fitted effect of over 60% in size
#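 Kinetic colorimetric format: TGR-catalysed, NADPH-driven DTNB reduction monitored via TNB absorbance. Enzyme dispensed at 20 nM; compound exposure 15 min at room temperature before reaction start.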
# AmpC detergent = blocks E. coli AmpC beta-lactamase in detergent assay. P00811. Potency, µM (series often up to 114 µM), for inactives: at the highest dose activity change, negative = inhibition, actives largely listed as inhibitors. AmpC hydrolysis of nitrocefin, absorbance 480 nm, 0.01% Triton. AID 485294. actives 0.041% (n = 370,000);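 note: 0% = no-compound wells and -100% = no-enzyme wells; nearly all actives have a fitted effect of over 25% in size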
# Target sequence (P00811 whole entry, looked up): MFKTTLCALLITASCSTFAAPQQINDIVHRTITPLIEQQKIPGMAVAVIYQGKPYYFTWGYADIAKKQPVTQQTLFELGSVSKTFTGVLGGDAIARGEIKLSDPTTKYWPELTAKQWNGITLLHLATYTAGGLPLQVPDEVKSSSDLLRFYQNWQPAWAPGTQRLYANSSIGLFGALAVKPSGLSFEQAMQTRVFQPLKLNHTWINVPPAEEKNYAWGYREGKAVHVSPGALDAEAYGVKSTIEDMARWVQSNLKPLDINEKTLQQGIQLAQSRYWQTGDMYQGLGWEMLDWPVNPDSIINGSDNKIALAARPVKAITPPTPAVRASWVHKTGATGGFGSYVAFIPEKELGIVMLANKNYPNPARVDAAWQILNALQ
#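 AmpC (5.3 nM in the dispensed reagent) in 20 mM phosphate pH 7.0 with 0.01% (detergent screen) or 0.0001% Triton X-100 was preincubated with compounds for 15 min at room temperature. Nitrocefin was then added from an 800 uM solution, and hydrolysis was followed at 480 nm.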
# Pf growth 96h = P. falciparum growth inhibition at 96 hour, primary screen for plastid delayed-death inhibitors; P. falciparum luciferase reporter growth, 96 h; actives 6.9% (n = 320,000); Potency, µM (titrated, usually from 28.7 µM), inactives show at the highest dose activity change, negative = inhibition, actives largely listed as inhibitors; AID 504834; note: % is set by controls: 0 for no effect and ±100 for the full control effect
#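 Readout is luminescence from an integrated firefly luciferase in P. falciparum. Red cells, 2% hematocrit and 0.05% parasitemia final, were cultured with compound through two parasite generations (96 hours) at 37 C, 5% CO2.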
# SARS PLpro yeast = inhibitors of SARS-CoV papain-like protease in yeast; AID 485353; S. cerevisiae expressing SARS-CoV PLpro, growth rescue; actives 0.19% (n = 330,000); Potency, µM (titrated, usually from 32.9 µM), for the others: at the top dose activity, positive = growth rescue, usual class: activators; calls by dose curve; note: 0% is about no effect; nearly all actives have a fitted effect of over 55% in size
# Pf growth 48h = P. falciparum growth inhibition at 48 hours (one generation); P. falciparum luciferase growth in erythrocytes, 48 h; Potency, µM (titrated, usually from 28.7 µM), without a hit: at the top dose activity change, negative = inhibition, usual class: inhibitors; actives 5.9% (n = 310,000); AID 504832; note: % is set by controls: 0 for no effect and ±100 for the full control effect
#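 Luciferase-expressing parasites in RBCs, 2% Hct / 0.1% parasitemia final; RPMI 1640 + 0.5% Albumax; 37 C, 5% CO2, one generation; luminescence read-out, lower signal = inhibition.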
# AmpC inh no detg = inhibitors of E. coli AmpC beta-lactamase without detergent; Potency, µM (titrated, usually from 57.1 µM), for inactives: at the highest dose activity change, negative = inhibition, actives largely listed as inhibitors; P00811; AmpC nitrocefin hydrolysis, absorbance 480 nm, 0.0001% Triton; actives 0.52% (n = 330,000); AID 485341;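 note: plate controls were no compound for no effect and no enzyme for full effect; nearly all actives have a fitted effect of over 20% in size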
#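 20 mM phosphate pH 7.0 + 0.01% (detergent screen) or 0.0001% Triton X-100; 5.3 nM AmpC reagent; cpd preinc 15 min RT; nitrocefin (800 uM stock) to start; A480 q20 s × 4 min; Activity was normalised to no-enzyme and no-compound control wells.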
# * hit, by the source's call; ? = inconclusive; · = not tested or not shown; [ ] = dose if it differs, or a comment. Rows were chosen to be rich in hits. Some 12% of all compounds tested hit in one or more screens of this group. Unless noted, calls come from the whole dose curve; as a rule, active = well fitted curve in the direction sought with a large enough effect; inconclusive = small, poorly fitted or top-dose-only effect, or another doubt; inactive = no such curve, though single readings can be large; an effect the other way counts as inactive or inconclusive. Potency is the fitted concentration of half-maximal effect.
SMILES,Sm TGR block,AmpC detergent,Pf growth 96h,SARS PLpro yeast,Pf growth 48h,AmpC inh no detg
COc1ccc(-c2nc3ccccc3o2)cc1NC(=O)COc1ccc(C(C)(C)C)cc1,8%,2%,·,·,·,·
COc1cc(NC(=O)C2CC(c3ccccc3Cl)=NO2)cc(OC)c1OC (stereo not drawn),2%,2%,1%,-5%,21%,33%
COc1cc(C)c(S(=O)(=O)n2ccc(C)n2)cc1C,0%,-7%,15µM*,1%,·,-7%
COC(=O)CSc1nc(-c2ccccc2)cc(-c2ccco2)c1C#N,32µM*,-1%,?,0%,52%,-48%
Cc1ccc(S(=O)(=O)C2(C(=O)Nc3cccc(F)c3)CC2)cc1,1%,?,-7%,1%,5%,2.8µM*
COc1ccc(N2CCN(c3cc(C)c4ccc(C)cc4n3)CC2)cc1,-2%,6%,0%,-8%,-19%,2%
CCCSCCCNC(=O)c1ccc(Cn2c(=O)c3cccn3c3cccnc32)cc1,2%,14%,·,·,·,·
Cc1cc(C)c(-c2cc(C(F)(F)F)no2)c(=O)[nH]1,-27%,-14%,12µM*,-8%,13%,-10%
CC(=O)N1CCN(C(=O)c2ccc(-c3cccc(C(F)(F)F)c3)o2)CC1,32µM*,?,?,-6%,3%,50%
CSc1ccc(C2C(C#N)=C(N)N(c3ccccc3)C3=C2C(=O)CCC3)cc1 (stereo not drawn),0%,?,0%,1%,13µM*,-48%
O=P(c1ccccc1)(c1ccccc1)C(O)c1ccccn1 (stereo not drawn),-7%,1%,25%,0%,22%,3%
Cc1cc(C)n(C(=O)C2CCCN2S(=O)(=O)c2ccc(Cl)cc2)n1 (stereo not drawn),-23%,-6%,26%,3%,13%,0%
COc1cc(/C=C/C(=O)OCc2cn3cc(Cl)ccc3n2)ccc1O,-28%,1%,?,3%,10µM*,-18%
CC(C)(C)OC(=O)N1CCC(c2c(C(=O)NCCN3CCOCC3)cnn2-c2ccc(F)cc2)CC1,0%,-7%,·,·,·,·
COc1cc(NC(=O)CCn2c(-c3ccccc3)cc(C(C)=O)c2C)cc(OC)c1,7%,0%,·,·,·,·
O=C(N/N=C/c1ccc(N2CCOCC2)o1)c1cccc([N+](=O)[O-])c1,11µM*,-1%,13%,16%,11%,-26%
COc1cc2c(cc1OC)CN(C1CCCN(Cc3cc(Cl)ccc3O)C1)CC2 (stereo not drawn),?,3%,9.3µM*,3%,?,60%
COc1ccc(CNC(=O)Cn2c(=O)oc3cc(S(=O)(=O)N4CCCCCC4)ccc32)cc1,10%,1%,·,·,·,·
CCNc1nc(NCC)n2c(SCC(=O)Nc3ccccc3)nnc2n1,3%,2%,?,-1%,-20%,-22%
CCCc1nnc(NC(=O)c2cc(=O)c3cc(Cl)ccc3o2)s1,1%,16%,·,·,·,·
CCOC(=O)C1=C(CC)OC(N)=C(C#N)C1c1ccsc1 (stereo not drawn),-4%,0%,13µM*,-5%,-7%,-3%
N#Cc1c(SCC(=O)Nc2nc3ccccc3s2)sc2c(O)cc(=O)[nH]c12,-36%,6%,2%,5%,?,-49%
OC(COc1ccccc1)CN1CCCC1 (stereo not drawn),-1%,?,-1%,-1%,-14%,-1%

# Screens: PubChem, National Center for Advancing Translational Sciences (NCATS)
